Experimental data published in the supplement of paper PMC6555819.

How the values were obtained:
Test in all cases: PBM binding z-score (relative to random genomic background probes); higher = stronger binding; sequences stand for … in GC…GCGATTGACAGCGTAGAATGAAGG
[1] = system: FXR:RXRa (NR concentration 270 nM, RXRa partner concentration 90 nM)
Method in brief: (§1)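 Custom Agilent 4×180K protein-binding microarrays carried double-stranded probes, each with a 34-nt variable region. These regions held direct-repeat seeds, single-nucleotide variants, half-site ablations and random human genomic background sequences. Ligand-free nuclear receptor dimers were incubated on the arrays for 1 h, antibodies against each partner (one per run) detected binding, and scanned fluorescence was regression-normalized. Binding z-scores take the random background probes as reference.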

[2] = system: LXRa:RXRa (NR concentration 270 nM, RXRa partner concentration 90 nM)
Method in brief: as §1

[3] = system: LXRa homodimer (NR concentration 270 nM)
Method in brief: as §1

[4] = system: LXRb:RXRa (NR concentration 270 nM, RXRa partner concentration 90 nM)
Method in brief: as §1

[5] = system: LXRb homodimer (NR concentration 270 nM)
Method in brief: as §1

[6] = system: PPARa:RXRa (NR concentration 270 nM, RXRa partner concentration 90 nM)
Method in brief: as §1

[7] = system: PPARg:RXRa (NR concentration 180 nM, RXRa partner concentration 90 nM)
Method in brief: as §1

[8] = system: PPARg:RXRa 270nM:90nM, anti-RXR (NR concentration 270 nM, RXRa partner concentration 90 nM)
Method in brief: as §1

[9] = system: PPARg:RXRa 30nM:10nM, anti-RXR (NR concentration 30 nM, RXRa partner concentration 10 nM)
Method in brief: as §1

[10] = system: PPARg:RXRa 90nM:30nM, anti-RXR (NR concentration 90 nM, RXRa partner concentration 30 nM)
Method in brief: as §1

Sequence | PBM binding z-score [1] | PBM binding z-score [2] | PBM binding z-score [3] | PBM binding z-score [4] | PBM binding z-score [5] | PBM binding z-score [6] | PBM binding z-score [7] | PBM binding z-score [8] | PBM binding z-score [9] | PBM binding z-score [10]
TCTTGTAGATCATTAGAGGTTAAGAAAGTGCGCT | 1.06 | 4.79 | 1.68 | 2.27 | 0.3 | 1.77 | -0.111 | 1.81 | 2.85 | 2.33
GCGACTGGGGCAAAGCAGGATACCATAAGGTTGG | 0.421 | -0.82 | -0.556 | -0.347 | -0.952 | 0.75 | 1.31 | 1.03 | -0.094 | 0.712
GCTGCGAGGTCAGGTTGGTCAGCTAACGGGTACG | 5.45 | 3.46 | 0.305 | 2.93 | 0.482 | 4.38 | 2.49 | 2.99 | 0.517 | 1.75
TGTCAAAGTTGAAAGGTAACGTAAGTATCCACAC | 1.27 | 1.12 | -0.229 | 1.38 | -0.452 | 3.49 | 5.4 | 5.19 | 2.72 | 4.73
ACTAGCAGGCCAAGGGTCACTCACGATTAGTCCG | 2.5 | 2.67 | 0.186 | 2.74 | -0.177 | 4.69 | 7.31 | 6.69 | 5.72 | 6.89
CGTCCAAGGTCAGCAGGTAAGTGAAAGCGACGTG | 5.48 | 3.22 | -0.131 | 2.36 | -0.25 | 4.3 | 3 | 3.31 | 0.585 | 2.28
GCAGTCAGGTGAAACGCAGGTAACTCAGGGTGGC | 0.205 | -0.0689 | -0.816 | -0.344 | -1.08 | 0.614 | 0.152 | 0.222 | -0.525 | 0.166
TCATATAGGTAATACTGGTGAAAGTCGGCATCTA | 0.82 | 1 | 0.397 | 0.738 | 0.101 | 1.29 | 0.902 | 2.27 | 3.82 | 3.28
GCTAGTTGGTCAGTAAACGGTCACACACCGGTCG | -0.00893 | 0.121 | 0.352 | -0.139 | -0.393 | 0.395 | 0.552 | -0.0958 | -0.311 | 0.18
ATCTCTAGGTAAAGTTCAGTTAAAGATCGATAGA | 1.31 | 2.28 | 1.98 | 1.67 | 1.22 | 2.39 | 3.27 | 4.32 | 2.38 | 3.95
CAAACTACGTCACGAAAGGTCAAAGTCGAATGAC | 5.17 | 6.32 | 6.22 | 5.7 | 2.44 | 5.11 | 3.01 | 4.1 | 1.58 | 3
ATCTGTAGGTAAAGTTCAGTGAAAGATCGATAGA | 0.691 | 1.44 | 1.19 | 1.01 | 0.396 | 2.28 | 3.37 | 4.2 | 2.41 | 3.78
CCTACTGGGCCAAGGTCATCGATCAGTCAAAGCA | 3.48 | 3.15 | 0.707 | 2.74 | -0.415 | 4.23 | 4.52 | 4.7 | 2 | 4.15
CATACAGGGTCAGCTAGGCCAGAGTCGGGACGGC | 4.49 | 3.06 | -0.0518 | 1.97 | 0.537 | 4.21 | 3.11 | 3.03 | 0.551 | 1.92
ATCTCTAGGTAAGACTCAGTTCTGTGAAGAACGC | 0.335 | 0.184 | 0.199 | 0.00724 | 0.696 | 0.118 | -0.0876 | -0.0102 | -0.0402 | -0.012
CTCGAAAGGTCGGTTGAGGAGAGTATACGGATAA | 1.93 | 1.38 | -0.296 | 1.13 | 0.0344 | 2.25 | 0.367 | 1.09 | 0.298 | 0.525
ACTAGCAGGCCAAGTTTGGGTCACACAAACAAAG | 0.341 | 0.408 | -0.252 | 1.17 | -0.354 | 1.85 | 0.563 | 0.793 | -0.154 | 0.0156
AGAATGAGGTTACCAAAGATCAGGGGAACGCTTG | 1.87 | 6 | -0.402 | 3.15 | -0.39 | 3.44 | 2.74 | 2.72 | 1.04 | 2
TGTCACAGTTCAAAGGTAACGTAAGTATCCACAC | 4.13 | 3.82 | 0.785 | 2.87 | 0.361 | 4.26 | 4.43 | 4.67 | 1.68 | 3.69
AGAACGAGGGCAATGAGTTTATAGCACGGGTGGC | 0.163 | 0.317 | -0.472 | -0.145 | -0.322 | 1.25 | 1.55 | 0.876 | 0.119 | 0.36
CCGACTAGGGCAGAAAGGTTACCATACCATCCGG | 0.259 | 0.701 | 0.0905 | 0.925 | -0.912 | 2.11 | 1.79 | 2.27 | 0.723 | 1.86
TAGCCTAGGCCATTCAGGGGCCAGTATAGAAAGC | -0.487 | -0.796 | -0.549 | -0.624 | -0.52 | -0.185 | 0.0353 | -0.377 | -0.468 | -0.511
CGACAAAGTTCAAGGTAACGTAACAGAAAGCAGC | 5.84 | 5.54 | 1.97 | 3.29 | 0.658 | 4.63 | 3.59 | 4.67 | 1.47 | 3.46
CCTCGGAGGACAGAAGGTCAGAGCAGTCCGCTTT | 1.47 | 1.7 | 0.116 | 1.25 | -0.798 | 2.04 | 0.114 | 0.948 | -0.57 | 0.201
